Shown are actives, neighbours in structure and some others; about 1.5% of the full set was active somewhere.
PABP FP inh: blocks human PABP binding to poly(A) RNA; fluorescence polarization; 290,000 tested, 1% active; calls only at 35 µM; P11940;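 also: calls also rest on retests at 20 µM and on dose response follow-up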
eIF4E 4G PPI: blocks eIF4E binding to eIF4G | 220,000 tested, 0.37% active | inhibition, % at 21.7 µM | TR-FRET eIF4E-eIF4GI(517-606) binding, 2 h;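 active = inhibition above about 30%, limit read from the data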
eIF4H inh: inhibitors of RNA binding by human eIF4H. eIF4H fluorescence polarization binding assay. 290,000 tested, 0.94% active. Q15056. inhibition, % at 35 µM;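 also: calls also rest on retests at 20 µM and on dose response follow-up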
MLLE-PAM2 inh: inhibitors of microRNA-mediated deadenylation, human PABP1 MLLE binding. AID 588489. GST-MLLE / FITC-PAM2 fluorescence polarization. 360,000 tested, 0.36% active. inhibition, % at 20 µM; in the data active = inhibition above about 35%, passing the limit was not always enough
A number is an active result; i = inactive; ? = inconclusive; nt = not tested or not shown; + = active, no number. Unless noted, no rule for the calls is given here.

SMILES | PABP FP inh | eIF4E 4G PPI | eIF4H inh | MLLE-PAM2 inh
O=C(c1ccco1)N1CCN(CCCCN2C(=O)c3ccccc3C2=O)CC1 | i | i | i | i
O=C(CSc1ccc(Cl)cc1)c1ccco1 | + | i | 87 | i
CCCCn1c(/C=C/c2ccco2)nc2ccccc21 | + | i | 52 | i
COc1ccc(NC(=O)NNC(=O)CCc2ccc(O)c(O)c2)cc1OC | i | nt | 57 | i
CCOc1cc(N2CCOCC2)c(OCC)cc1NC(C)C(=O)N1CCC(C)CC1 (configuration not stated) | i | i | i | i
CC(=O)N1C[C@H]2CON(C)[C@H]2C[C@H]1c1cccc(N2CCOCC2)c1 | nt | nt | nt | i
CC(=O)Nc1ccc(-c2ccccc2)s1 | + | i | i | i
S=c1[nH]nc(-c2ccco2)n1/N=C/c1cccc(Cl)c1Cl | i | i | i | i
CCN(CC)CCCNC(=O)CC1Sc2ccccc2NC1=O (configuration not stated) | i | 32 | i | i
O=c1oc2ccccc2c2oc3cc(O)c(O)cc3c12 | + | i | 100.7 | i
CC1(c2nnc(-c3ccccc3)o2)CC(c2ccncc2)=NO1 (configuration not stated) | i | 97.2 | i | i
COCCCNC(=S)N(CCCN(C)C)Cc1cc2cc3c(cc2[nH]c1=O)OCCO3 | i | nt | i | i
COc1cc(CNc2ncnc3c2ncn3[C@H]2CN(Cc3cc(OC)c(OC)c(OC)c3)C[C@@H](CO)O2)cc(OC)c1OC | nt | nt | nt | i
CCN(c1cccc(C)c1)S(=O)(=O)c1ccc(-c2cc(C)no2)s1 | i | nt | 88 | i
CCN(CC)c1ccc(N=Cc2ccc([N+](=O)[O-])o2)cc1 | + | i | 71.5 | i
Cc1ccc2sc(C)[n+](CCC(C)S(=O)(=O)[O-])c2c1 (configuration not stated) | i | i | i | 41.2
COc1cccc(CNc2nc3cc(-c4ccc(OC)cc4C)sc3c(=O)n2C)c1 | nt | nt | nt | i
CC(/C=N/n1c(-c2cccnc2)n[nH]c1=S)=C\c1ccco1 | + | i | 75.9 | i
Oc1cc(Nc2cccnc2)cc2cccnc12 | nt | nt | nt | i
Cc1ccc(-c2cc[n+](Cc3ccccc3)cc2)cc1 | i | i | i | i
CC1(OC(=O)C2CCCC2)C(=O)C=C2C=C(c3ccsc3)N(Cc3ccco3)C=C2C1=O (configuration not stated) | + | i | 94 | i
C[C@H](CO)N1C[C@H](C)[C@H](CN(C)C(=O)Nc2ccccc2F)OCc2cnnn2CCCC1=O | nt | nt | nt | i
O=C(N/N=C/c1c[nH]c2ccccc12)C1COc2ccccc2O1 (configuration not stated) | i | 48.1 | i | i
CCOC(=O)C1(C)CCN1C(=O)c1ccc(C(=O)OC)cc1 (configuration not stated) | nt | nt | nt | i
O=S(=O)(O)c1cc(O)c2cc(Nc3ccccc3)ccc2c1 | nt | nt | nt | 46
SMILES | PABP FP inh | eIF4E 4G PPI | eIF4H inh | MLLE-PAM2 inh
CC(COc1ccccc1)N(CCCl)Cc1ccccc1 (configuration not stated) | + | i | + | i
Nc1cc(-c2cccc(Br)c2)nn1Cc1ccccc1 | i | i | + | i
CCN1CCN(C(=O)c2cc3cc([N+](=O)[O-])ccc3oc2=O)CC1 | i | i | i | i
Cc1ccc(NC(=S)c2ccc3ccccc3n2)c(C)c1 | i | nt | i | 36
Cc1ccc(OCC(=O)NNC(=O)c2ccc(F)c(S(=O)(=O)N3CCOCC3)c2)cc1C | nt | nt | nt | i
COc1cccc2c(=O)n(CC(=O)Nc3ccccc3F)ccc12 | + | i | ? | i
O=C(CC[C@H]1O[C@@H](n2ccc(=O)[nH]c2=O)[C@H](O)[C@@H]1O)NCCN1CCOCC1 | nt | nt | nt | i
Cc1noc(C)c1S(=O)(=O)N(C)C[C@H]1Oc2ccc(NS(=O)(=O)c3ccccc3)cc2C(=O)N([C@H](C)CO)C[C@@H]1C | nt | nt | nt | i
CCOC(=O)c1c(-c2ccc(C)o2)csc1NC(=S)NC(=O)c1ccc(F)cc1 | i | i | i | 46
S=c1[nH]nc(-c2ccccc2)n1/N=C/C=C/c1ccco1 | i | i | i | i
COc1ccc(NS(=O)(=O)c2cc(NC(=O)CCSc3ccccc3)ccc2OC)cc1 | + | i | 5.3 | i
COc1ccc(NC(=O)c2cc(-c3ccco3)nc3ccccc23)cc1S(=O)(=O)N1CCOCC1 | + | 38 | i | i
CCN(CC)C(=O)C1=C(C)N(CCCOC)C(=O)C(CC(=O)NC2CC2)C1 (configuration not stated) | nt | nt | nt | i
Brc1cccc(C2Nc3cccc4cccc(c34)N2)c1 | i | nt | i | i
O=C(c1coc(=O)c(Br)c1)N1CCC(C(O)(c2ccccc2)c2ccccc2)CC1 | i | i | i | i

Assay outcomes from PubChem BioAssay.
